SMILES strings stand for the structures. Records with an inconclusive call do not appear. Some structures have more than one record in an assay (separate samples or runs), and their calls can disagree. Active and inactive are the calls of the source. The call rests on the fitted dose curve.
On the % scale 0 is the no-effect control and ±100 the full control effect; potency means the concentration at half of the fitted maximal effect.

Muscarinic acetylcholine receptor M1 (Homo sapiens), sequence (P11229 whole entry, looked up): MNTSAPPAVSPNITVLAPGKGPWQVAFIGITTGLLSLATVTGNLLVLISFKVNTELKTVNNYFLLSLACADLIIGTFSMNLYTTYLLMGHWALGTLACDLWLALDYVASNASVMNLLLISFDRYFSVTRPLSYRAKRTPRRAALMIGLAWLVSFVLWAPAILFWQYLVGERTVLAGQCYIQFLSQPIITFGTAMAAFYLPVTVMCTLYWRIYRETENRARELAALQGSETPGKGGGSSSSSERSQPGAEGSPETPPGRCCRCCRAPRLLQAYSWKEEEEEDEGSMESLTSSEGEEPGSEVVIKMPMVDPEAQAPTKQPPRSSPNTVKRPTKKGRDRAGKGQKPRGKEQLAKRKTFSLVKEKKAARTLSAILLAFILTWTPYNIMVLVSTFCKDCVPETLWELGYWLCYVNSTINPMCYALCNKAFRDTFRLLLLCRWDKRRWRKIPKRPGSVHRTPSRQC

The experiment deals with Muscarinic acetylcholine receptor M1 (Homo sapiens) (UniProt P11229). In words: Cholinergic receptor muscarinic 1 (CHRM1) small molecule antagonists, cell-based qHTS assay (AID 1963588). Further: nearly all actives have a fitted effect of over 40% in size. The settings on record: CHRM1-CHO antagonist mode, calcium flux fluorescence; series mostly up to 61.5 µM; activity, negative = inhibition: at the top concentration. An excerpt:
National Center for Advancing Translational Sciences [NCATS]
Division of Preclinical Innovation [DPI]
U.S. Environmental Protection Agency [EPA]
National Institutes of Environmental Health Sciences [NIEHS]
National Toxicology Program [NTP]
U.S. Food and Drug Administration [FDA]
The CHRM1 is a muscarinic receptor. This receptor plays a crucial role in learning and memory processes and has long been identified as a promising therapeutic target for the improvement of cognitive decline in Alzheimer's disease (AD). The CHRM1-CHO cell line stably expressing human muscarinic acetylcholine receptor M1 (CHRM1) can be used for screening agonists and antagonists of interactions between CHRM1 and its ligands. The CHRM1-CHO Calcium Flux Assay is a homogeneous fluorescence-based assay for detecting the intracellular calcium level using FDSS kinetic plate reader system.
Tox21 Assay Protocol Summary:
CHRM1-CHO cells were dispensed at 1000 cells/3uL/well in 1536-well black-clear bottom plates using a Multidrop Dispenser. After the assay plates were incubated at a 37 C/5% CO2 incubator for 18 h, 3 uL of Dye Loading Buffer was transferred to the assay plate by a Flying Reagent Dispenser. The assay plates were incubated at 37 C for 1h. For antagonist mode, 23 nL of compounds dissolved in DMSO, positive controls or DMSO only was transferred to the assay plate by a pin tool. After 5 min incubation at room temperature, 1.5 uL of acetylcholine at 50nM was added to each well. The fluorescence intensity in the plates was measured using FDSS 7000EX kinetic plate reader for 3 min at 1 sec intervals. Each test compound was measured at 15 concentrations in three independent runs.
For the compound `CCCCCCCCCCCCCCCCCCOCC(O)CO` (stereo not given), the “activity, negative = inhibition” value was -2.55% [at 28.3 µM] (inactive).
With `O=C(O)c1cc(O)c(O)c(O)c1`, the “activity, negative = inhibition” value is 17.4% [at 28.3 µM] (inactive).
Still for that read-out and setting: next, `COC(OC)OC`: 9.51% (inactive).
For the compound `CCCCCCCCCCCC(=O)N(C)CC(=O)O`, the Potency entry was “inactive”.
As to `COC(=O)c1ccc(C)cc1C1=NC(C)(C(C)C)C(=O)N1` (stereo not given), the “activity, negative = inhibition” value is -12.7% (inactive).
Same read-out and setting: the same measure for `[Cl][Nd]([Cl])[Cl]`: 27.2% (inactive).
The same measure, in the same setting: the same measure for `O=C1OC(CN2CCOCC2)CN1/N=C/c1ccc([N+](=O)[O-])o1` (stereo not given): 23% [at 28.3 µM] (inactive).
On the same count and under the same terms, the same measure for `O=Cc1cc2ccccc2o1`: -8.12% (inactive).
`CC(=O)c1ccc2ccccc2c1`: the “activity, negative = inhibition” value is -4.66% (inactive).
Still for that read-out and setting: the same measure for `C/C=C(\C)C(=O)OCc1ccccc1`: -6.28% (inactive); for `CC(C)CCCC(C)CCCC(C)CCCCC(C)CCCC(C)CCCC(C)C` (stereo not given): 0.0454% [at 28.3 µM] (inactive).
Take `COc1ccccc1NC(=O)CC(C)=O`: the Potency result is “inactive”.
In the case of `CC(C#N)(CCC(=O)O)N=NC(C)(C#N)CCC(=O)O` (stereo not given), the “activity, negative = inhibition” value was 12.6% (inactive).
For `CCC(C)C(=O)OCCc1ccccc1` (stereo not given), the “activity, negative = inhibition” value was -9.83% (inactive).
Regarding `OC[C@H]1O[C@@H](O[C@H]2[C@H](O)[C@@H](O)[C@H](O)O[C@@H]2CO)[C@H](O)[C@@H](O)[C@H]1O`, the “activity, negative = inhibition” value was -1.73% (inactive).
Same read-out and setting: the same measure for `CC(C)CCCC(C)N` (stereo not given): 45.6% [at 28.3 µM] (inactive).
For `OC[C@H]1O[C@@](CO)(O[C@H]2O[C@H](CO)[C@@H](O)[C@H](O)[C@H]2O)[C@@H](O)[C@@H]1O`, the Potency entry was “inactive”.
Consider `CCCCC(CC)CCC(CC(C)C)OS(=O)(=O)O` (stereo not given), for which the “activity, negative = inhibition” value is 0.618% (inactive).
On the same count and under the same terms, the same measure for `NCCNCCO`: 4.04% (inactive); for `CC(=O)c1ccccc1O`: 4.75% (inactive).
Same read-out and setting: the same measure for `Cc1onc(-c2ccccc2)c1C(=O)Cl`: -4.3% [at 28.3 µM] (inactive).
The same measure, in the same setting: the same measure for `CC(C)=CCCC(C)O` (stereo not given): -6.65% (inactive).
On to `CC(C)S`, for which the “activity, negative = inhibition” value is 2% (inactive).
As for `CC(=O)S[C@H](C(=O)N[C@H]1Cc2ccccc2[C@H]2CCC[C@@H](C(=O)O)N2C1=O)C(C)C`, the “activity, negative = inhibition” value is 3.63% (inactive).
Turning to `O=c1cc(CO)occ1O`, the “activity, negative = inhibition” value was -13.1% [at 28.3 µM] (inactive).
In the case of `OCC(CO)N[C@H]1C[C@](O)(CO)[C@@H](O)[C@H](O)[C@H]1O`, the “activity, negative = inhibition” value is 0.0521% [at 28.3 µM] (inactive).
As to `CC(C)(C)c1cc(C(C)(C)C)c(O)c(C(C)(C)C)c1`, the Potency result is “inactive”.
On to `CC(C)CC(O)Cc1ccccc1` (stereo not given), for which the “activity, negative = inhibition” value was -6.15% (inactive).
As for `Nc1cc(S(=O)(=O)O)cc2cc(S(=O)(=O)O)cc(O)c12`, the Potency entry is “inactive”.
For the compound `C/C=C(\C)C(=O)OC/C=C(\C)CCC=C(C)C`, the “activity, negative = inhibition” value was 1.62% (inactive).
In the case of `CCOCOCC`, the “activity, negative = inhibition” value is 9.47% (inactive).
Turning to `OCC#CCO`, the Potency was 17 µM (active) and inactive.
Take `CCOC(=O)c1cccc(N)c1`: the “activity, negative = inhibition” value was 5.54% [at 28.3 µM] (inactive).
Take `C[Si](C)O[Si](C)(C)O[Si](C)(C)O[Si](C)C`: the “activity, negative = inhibition” value is 3.56% (inactive).
Same read-out and setting: the same measure for `C=C(C)[C@@H]1CCC2=CCC[C@@H](C)[C@]2(C)C1`: -11.5% (inactive); for `CC(C)(C)c1nnc(NS(=O)(=O)c2ccc(N)cc2)s1`: 0.649% [at 28.3 µM] (inactive); for `F[Si-2](F)(F)(F)(F)F`: -3.54% (inactive).
`Cc1ccc(S(=O)(=O)NC2CCCCC2)cc1`: the “activity, negative = inhibition” value was -3.88% (inactive).
Still for that read-out and setting: next, `COc1ccc2cccc(CCNC(C)=O)c2c1`: -14.9% [at 28.3 µM] (inactive); `CCC(=O)OCc1ccc(OC)cc1`: -6.08% (inactive).

(Values after PubChem BioAssay (Tox21).)
